# Assay outcomes: PubChem BioAssay, National Center for Advancing Translational Sciences (NCATS)
# Most compounds without a hit are left out; they make up all but 6.5% or so of the library.
# HT1080-NT tox – kills 2HG-producing HT-1080-NT fibrosarcoma cells. HT-1080-NT fibrosarcoma viability, CellTiter-Glo ATP luminescence, 48 h. Potency, µM (doses to about 46.1 µM), inactives show at the top dose activity, negative = less viability, hits mostly cytotoxic. actives 1.6% (n = 360,000). AID 686970;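 note: NT is the 2HG producing partner of a matched IDH1 knockdown line; potency is the fitted concentration of half-maximal effect; 0% = DMSO-treated cells and -100% = media-only wells without cells; nearly all actives have a fitted effect of over 55% in size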
#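 HT-1080-NT; 750 cells/well; 5% FBS RPMI; 48 h compound, 37 degrees C; CellTiter-Glo luminescence; curve fitting and curve-class assignment.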
# Giardia killer – kills Giardia lamblia. Giardia lamblia trophozoite viability. actives 0.15% (n = 340,000). activity change, % at 7.66 µM, hits read low; in the data active = activity change below about -80%; inconclusive = between about -30% and that limit;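 note: parasites exposed to compound for two days anaerobically before the ATP read; % is set by controls: 0 for no effect and ±100 for the full control effect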
#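 Each well holds 100 Giardia trophozoites and compound. After two days (48 hrs) at 37 deg C in anaerobic conditions, ATP is quantified by luminescence.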
# IL1B secr inh – inhibitors of inflammasome signaling (IL-1 beta secretion). THP-1 LPS/ATP IL-1B secretion, AlphaLISA, 16 h; stronger effect = lower value. activity change, % at 57.5 µM. actives 4.7% (n = 360,000). AID 743279; in the data active = activity change below about -50%; inconclusive = mostly about -30% to -49%; note: % is set by controls: 0 for no effect and ±100 for the full control effect
#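 Secreted IL-1B measured by AlphaLISA bead assay after 16 h compound exposure of THP-1 cells; compounds (final up to 57.5 uM) added 1 h before LPS (250 ng/mL) and ATP (1.25 mM) stimulation; lower signal means less secretion.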
# HT1080 IDH1KD tx – HT-1080 IDH1 knockdown cell toxicity (counter line) | Potency, µM (series often up to 46.1 µM), for the others: top-dose activity, negative = toxicity, hits mostly cytotoxic | actives 2% (n = 360,000) | AID 686971 | HT-1080 IDH1 knockdown viability, ATP luminescence, 48 h;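 note: potency is the fitted concentration of half-maximal effect; 0% = DMSO wells and -100% = cell-free medium wells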
#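 CellTiter-Glo luminescence after 48 h compound exposure at 37 degrees C of IDH1-knockdown HT-1080 cells in 5% FBS RPMI. %Activity scaled between DMSO wells and cell-free media wells, with curves fitted and assigned curve classes.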
# TGFb SMAD3 inh – TGF-b pathway inhibition; Potency, µM (series often up to 46.1 µM), without a hit: top-dose activity, negative = inhibition, hits mostly inhibitors; actives 1.2% (n = 410,000); HepG2 CAGA-GFP TGF-b/SMAD3 reporter, GFP fluorescence, 18 h; TGF-beta stimulated, 500 pg/mL final; note: potency is the fitted concentration of half-maximal effect; % is set by controls: 0 for no effect and ±100 for the full control effect; nearly all actives have a fitted effect of over 65% in size
#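 TGF-beta reporter screen: HEPG2 CAGA-GFP, 1% FBS, 500 pg/mL TGF-beta final, 18 h; per-cell GFP summed per well; curves fitted and categorized by class.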
# HepG2 viability – counter-screen for TGF-b inhibitors: cytotoxicity in HepG2 cells; HepG2 CAGA-GFP viability, ATP luminescence, 18 h; Potency, µM (doses to about 46.1 µM), for the others: at the top dose activity change, negative = cytotoxicity, actives largely listed as cytotoxic; actives 0.76% (n = 410,000); AID 588856; note: potency is the fitted concentration of half-maximal effect
#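 HepG2 CAGA-GFP cells (1000/well, DMEM with 1% FBS) received compound, then TGF-beta at 500 pg/mL final, and were incubated 18 hours at 37 degrees C. Viability was read by CellTiter-Glo luminescence. Media-only wells were set as complete cell-killing and DMSO as no toxicity.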
# The depositor's hits bear a star; u = inconclusive; x = not tested or not shown; ! = a repeat was not active; [ ] = dose if it differs, or a comment. Unless noted, calls come from the whole dose curve; as a rule, active = well fitted curve in the direction sought with a large enough effect; inconclusive = small, poorly fitted or top-dose-only effect, or another doubt; inactive = no such curve, though single readings can be large; an effect the other way counts as inactive or inconclusive.
SMILES,HT1080-NT tox,Giardia killer,IL1B secr inh,HT1080 IDH1KD tx,TGFb SMAD3 inh,HepG2 viability
CN1CSC(=S)N(C)C1,-4%,15,-95*,-5%,u,-59%
COC(=O)C1=C(c2ccccc2)C[C@@H]2CC[C@H]1N2C(=O)N1CCOCC1,6%,17,22,2%,6%,5%
CC(N)C(=O)NC1C2C(=C(O)CC(O)C2O)C(=O)OC1(C)C(Cl)Cl (centres undefined),u,-14,-100*,0.92µM*,u,-4%
OC12Oc3ccccc3C=C1N1CCC2CC1 (centres undefined),15%,-3,24,10%,8%,4%
Oc1c(Br)cc(Br)cc1Br,-28%,-5,-5,-1%,-5%,2%
CCOc1cc2c(cc1OCC)-n1cccc1C(c1ccc(OC)cc1)NC2 (centres undefined),-18%,1,-63*,-6%,0%,-14%
OC(c1ccccc1)(c1ccccc1)C1CCCN1 (centres undefined),-3%,-16,-6,-3%,30%,6%
Oc1ccccc1-[n+]1c(-c2ccccc2)cc(-c2ccccc2)cc1-c1ccccc1,15µM*,-12,u,u,u,-40%
Cc1ccc(-c2cc(-c3ccc(C)cc3)[n+](-c3ccc(C(=O)O)cc3)c(-c3ccc(C)cc3)c2)cc1,u,12,-9,-9%,9%,-13%
CN1CCCC2c3ccccc3CCC21 (centres undefined),8%,x,20,2%,10%,19%
CCOC(=O)[C@]12Cc3ccc(C)cc3[C@H]1N(C1CCCCC1)C(=O)c1ccccc12,8.2µM*,x,-118*,5.8µM*,x,x
OCC#CC[N+]1(CC#Cc2ccccc2)CCOCC1,8%,5,0,15%,-5%,-10%
Nc1ccccc1-[n+]1c(-c2ccccc2)cc(-c2ccccc2)cc1-c1ccccc1,u,-2,-96*,u,u,-18%
CN(C)CC1CSCCC1(O)c1cccc(Cl)c1 (centres undefined),5%,-14,-10,4%,-10%,-18%
CC1(CCCc2ccc(N(CCCl)CCCl)cc2)NC(=O)NC1=O (centres undefined),-1%,x,1,0%,u,0%
CCOc1cc2c(cc1OCC)-n1cccc1C(c1ccc(F)cc1)NC2 (centres undefined),-16%,32,0,-8%,u,-35%
[Hg+][c]1ccccc1,x,x,x,x,0.32µM*,0.56µM*
[O-]c1ccccc1-[n+]1c(-c2ccccc2)cc(-c2ccccc2)cc1-c1ccccc1,x,-23,-84*,u,u,-19%
CC(=O)C1C2c3ccccc3OC1(C)N=c1s/c(=C/c3cn(C)nc3C)c(=O)n12 (centres undefined),5%,5,-13,4%,0%,1%
CCCCCCCCn1sccc1=O,6.5µM*,-7,-107*,8.2µM*,5.6µM*,-97%
